Results as given in ChEMBL document CHEMBL3988442, “University of Dundee, Small-Polar-MMV Screening Library” (2021).
Screen size: about 48,000 compounds; about 13,000 (27%) showed an effect of 50% or more. Some of the results follow.

Test system: Wolbachia pipientis
Test: Anti-Wolbachia Cell-Based Screen
Format: functional
Parameters: scale not given: in the data most compounds retested in dose-response had high values
Settings: 5 µM

Compound	Percent Effect
O=C(C1CCOCC1)N(CCc1ccccc1)C1CCOC1 (stereo not drawn)	-13.84%
O=C(NCCc1cc2nc(-c3ccncc3)ccn2n1)C1CCOCC1	126.4%
COCc1nnc(C(=O)N2CCC(N3CCCCC3)CC2)o1	90.19%
COc1cc(N2CC[C@H]3OCC[C@@]3(COc3nccc(C)n3)C2)ncn1	-2.077%
CCCNC(=O)NC(=O)CNC(C)(C)c1ccc2c(c1)OCO2	110.6%
CCC[C@H]1CN(S(=O)(=O)c2c(C)noc2C)C[C@@H]1N	-20.84%
CS(=O)(=O)NCCN1CCSCC1c1ccc(Cl)cc1 (stereo not drawn)	7.054%
Cc1cc(S(=O)(=O)NCC[S+](C)[O-])c(F)cc1F (stereo not drawn)	90.6%
CCc1ccc2nc(C)cc(C(=O)N[C@@H]3CCCNC3)c2c1	-27.02%
O=S(=O)(CCCN1CCCC(Cn2cncn2)C1)c1ccccc1 (stereo not drawn)	92.49%
O=C(c1cc[nH]n1)N1CCN(C(c2ccccc2)C(F)(F)F)CC1 (stereo not drawn)	48.39%
O=C(NCC(F)(F)F)c1nnn(-c2ccccc2)c1C(F)(F)F	-4.958%
Cc1cccc(CN2C[C@@H]3CN(C(=O)NC(C)C)C[C@@H]3C2=O)c1	0.03785%
COc1ccc(CN(Cc2cncn2C)CC2CCCO2)cc1.O=C(O)CC(O)(CC(=O)O)C(=O)O (stereo not drawn)	108.8%
COc1c(Br)cccc1CCNC(=O)c1ccon1	-9.617%
C=C(C)COc1ccccc1NC(=O)N1CCCCC1CO (stereo not drawn)	-1.415%
CN1N=C(C(=O)N2CCCN(c3ncccc3C#N)CC2)CCC1=O	-11.38%
CN(C)C(=O)N1CCN(C(=O)Nc2nc(-c3ccccc3)ns2)CC1	-9.811%
CN1C(=O)C(c2ccccc2)CC12CCN(CCO)CC2.O=C(O)C(F)(F)F (stereo not drawn)	95.45%
CC(C)c1nc2cc(NC(=O)Cn3ccc(=O)[nH]c3=O)ccc2o1	-1.465%
CC(O)c1cn(CC2CCN(C(=O)c3cccc(N(C)C)c3)CC2)nn1 (stereo not drawn)	-11.02%
CS(=O)(=O)N(Cc1ccon1)c1ccc2c(c1)OCO2	-10.09%
CSc1ccc(C(C)NC(=O)c2cc(C)on2)cc1 (stereo not drawn)	-17.95%

Compound	Percent Effect
CC(C)C(NC(=O)N1CCN(c2ccc(Cl)cc2)CC1)C(=O)NC1CC1 (stereo not drawn)	0.3878%
CC(C)c1ncc2c(n1)CN(Cc1nc(-c3cccs3)no1)CC2	1.311%
CCC(CO)N(Cc1ccccn1)C(=O)c1ccc(=O)[nH]c1 (stereo not drawn)	7.999%
CSCCc1c(-c2ccccc2)ncn1[C@H]1C[C@@H](C(=O)O)N(C)C1	9.47%
CN(C)S(=O)(=O)c1ccc(CSCC(=O)NC(C)(C)C)o1	-7.197%
CC(C)N1CCO[C@H]2CN(C(=O)c3ccc(N(C)C)cc3)C[C@H]21	-8.625%
CCc1nc(CN2CCCN(C(=O)c3cn[nH]c3C)CC2)cs1	4.84%
Cc1cnc(NCC(C)(C)N2CCOCC2)nc1	-8.824%
CNC(=O)c1ccc(=O)n(Cc2csc(C(C)(C)C)n2)c1	14.6%
CCS(=O)(=O)N1C[C@H]2CN(c3cnn(C)c3)C(=O)[C@H]2C1	-14.71%
N#CCCN(Cc1cccnc1)C(=O)c1ccc(OCC2CC2)cc1	-3.781%
CC(C)n1ccnc1CN1CCCN(C(=O)COC2CCCC2)CC1	-4.301%
Cc1nnc(C(C)Nc2cccc(COCC(F)(F)C(F)F)c2)o1 (stereo not drawn)	6.562%
Cc1ccc(NC2CCN(C(=O)c3ccncc3)CC2)nn1	119.5%
Cc1nonc1CN(C)Cc1cnn(-c2ccc(Cl)cc2)c1	133.6%
COC[C@@H]1CN(C)C(=O)[C@@H]2CCN(Cc3ccco3)CC[C@H]12	-1.368%
c1cc2nccc(CC3CCCN(Cc4ncc[nH]4)CC3)c2cn1 (stereo not drawn)	3.513%
CC(C1CC1)N(C(=O)NCCCn1nc2ccccn2c1=O)C1CC1 (stereo not drawn)	-19.29%
CCn1c(CN(C)C)nnc1C1CCN(Cc2ccncc2)CC1	-6.888%
Cc1cc(CN2CCN(c3ccc4nncn4n3)C(C)C2)on1 (stereo not drawn)	105.9%
COCCN1C[C@H]2CC[C@@H]1CN(C(=O)CCc1n[nH]c(C)c1C)C2	0.4749%
Cc1cn2c(n1)CCC(NC(=O)c1cnc(C)nc1C(C)C)C2 (stereo not drawn)	1.666%
Cn1nc(Cn2cccn2)c2c1CN(Cc1ccoc1)C2.O=C(O)C(F)(F)F	-5.298%

Compound	Percent Effect
CC(C)N1CCCC2(CCN(C(=O)COCC(F)(F)C(F)F)C2)C1=O (stereo not drawn)	-9.489%
COCC(=O)N1CCCn2c(CN3CCOCC3)nnc2C1.O=C(O)C(F)(F)F	114.9%
Cc1nc(-c2cc(C(=O)NCC(C)(C)CO)c3ccccn23)cs1	-18.5%
COc1ccccc1C(=O)N1CC(=O)N(Cc2ccco2)CC(O)C1 (stereo not drawn)	85.9%
CC(=O)N1CCC(C(=O)N(CC(F)F)c2cccc(Cl)c2)CC1	3.709%
Cc1cnc(C(=O)N2CCCC(Cn3cc(C4CC4)nn3)C2)cn1 (stereo not drawn)	1.892%
CCc1cnc(N)nc1NCCc1ccc(OC)cc1OC	-3.798%
O=C(Nc1cc(-c2ccncc2)no1)C1CCC1	-23.1%
COc1ccc(CN2CCN(c3ncc(Cl)cn3)CC2)cc1	-2.887%
CC(C)CN1C(=O)CC[C@]12CC[C@@H](NC(=O)NCc1cccnc1)CC2.O=C(O)C(F)(F)F	100.3%
Cc1nc(CC(C)C)cc(C(=O)N2C[C@@H](CN(C)C)[C@@H](CO)C2)n1	-9.006%
O=C(O)C(F)(F)F.O=C(O)C(F)(F)F.O=C(O)CN1CCCC2(CCN2Cc2cccc(F)c2)C1 (stereo not drawn)	109.4%
O=C(NCCNC(=O)C1CCN(CC(F)(F)F)CC1)c1ccoc1	16.83%
COCCC(=O)N1CCCC([C@@H]2C[C@H](C(F)F)n3ncnc3N2)C1 (stereo partly drawn)	128.9%
O=C1Nc2ccccc2CNC12CCN(CC1CC1)CC2	106.1%
O=C1CC2(CCN(c3nncs3)C2)CN1c1ccc2c(c1)OCCO2 (stereo not drawn)	105.6%
O=C(c1ccco1)N1CCCC(c2cc(C(F)(F)F)n3ncnc3n2)C1 (stereo not drawn)	95.67%
c1cnc(N2C[C@H](OCC3CCOCC3)[C@H]3COC[C@H]32)nc1	-13.81%
Cc1cccc(COc2ccc(NC(=O)C(C)NC(N)=O)c(C)c2)c1 (stereo not drawn)	-6.983%
Cn1ncc2c(NCCC34CCCN3CCC4)nc(C3CCCC3)nc21	4.055%
CCN(c1ccc(C(=O)N2CCCC(C)C2)cc1)S(=O)(=O)CC (stereo not drawn)	-3.775%
COCc1ncc(-c2nccn2CCS(C)(=O)=O)cn1	120.2%
